The subject of assay [1] is Human papillomavirus type 1a protein E7 (residues 44-93). Kind of assay: HPV1a E7 fragment binders on microarrays, primary screen, biochemical, small-molecule microarray, residues 44-93, 635 nm fluorescence (AID 1108).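 Note: E7 fragment applied at 1 µg/mL in TBST for 1 h at 4 C; score combines spot fluorescence with its signal to noise ratio.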 The note with it: small-molecule microarray binding, fluorescence 635 nm; higher = more signal.
Assay [2] can be described thus: modulators of HCV replicon luciferase signal, primary screen, HCV replication inhibitor project, Huh7 cells, luciferase reporter (AID 1109).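 Note: huh7 hepatoma cells harbouring a luciferase neomycin HCV replicon reporter; luciferase luminescence as measure of HCV replicon replication; test concentration not given here.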 Particulars: 48 h, higher = more signal. For orientation: A replicon is a self-replicating genome or part of one, used to study replication in cells.
The target in assay [3] is Left-right determination factor 2 (Homo sapiens) (UniProt O00292). Kind of assay: LEFTY2 binders on small-molecule microarrays, primary screen, biochemical, small-molecule microarray, 635 nm fluorescence scan (AID 1110). The note with it: LEFTY2 binding, higher = more signal.
Left-right determination factor 2 (Homo sapiens), sequence (O00292 whole entry, looked up): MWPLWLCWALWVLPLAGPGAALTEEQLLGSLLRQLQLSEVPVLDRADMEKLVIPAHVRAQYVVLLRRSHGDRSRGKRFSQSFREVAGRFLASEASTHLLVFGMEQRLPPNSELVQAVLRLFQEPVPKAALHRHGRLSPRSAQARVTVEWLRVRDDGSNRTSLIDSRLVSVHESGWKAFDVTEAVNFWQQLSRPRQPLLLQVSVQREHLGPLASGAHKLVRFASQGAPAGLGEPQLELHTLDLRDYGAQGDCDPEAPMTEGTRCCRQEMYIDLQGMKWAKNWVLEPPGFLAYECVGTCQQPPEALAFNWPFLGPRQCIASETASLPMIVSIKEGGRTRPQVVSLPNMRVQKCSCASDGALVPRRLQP
The target of assay [4] is Calmodulin-1 (Homo sapiens) (UniProt P0DP23). Kind of assay: CALM1 binders on microarrays, EGTA buffer, profiling panel, biochemical, small-molecule microarray, Cy5-labelled CALM1 (AID 1111).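 Note: labelled calmodulin applied in Tris saline Tween buffer holding calcium plus EGTA and DTT.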 Particulars: Cy5-CALM1 binding fluorescence, higher = more signal.
For assay [5] the target is unchanged. Kind of assay: calcium-bound CALM1 binders on microarrays, profiling panel, artefact control for SMM control-protein annotation, biochemical, small-molecule microarray, Cy5-labelled CALM1, plus calcium (AID 1112).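 Note: score merges spot fluorescence with signal to noise from triplicate slides.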 The note with it: Cy5-CALM1 binding fluorescence, higher = more signal.
A short description of assay [6]: small-molecule microarray binders of probe aWnt5a, primary screen, biochemical, biotinylated probe, 635/667 nm fluorescence (AID 1113).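 Note: score merges 667 nm fluorescence intensity with signal-to-noise per printed feature.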 Particulars: higher = more signal.
Assay [7] in a line: small-molecule microarray binders of probe aShh, primary screen, biochemical, biotinylated probe, 635/667 nm fluorescence (AID 1114).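 Note: probe is biotin-labelled aShh protein from a stem cell growth factor screen; measures binding of labelled protein to compounds printed on the slide; score merges feature fluorescence at 667 nm with signal-to-noise.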 The note with it: higher = more signal.
Assay [8] is described as follows: small-molecule microarray binders of probe aNog, primary screen, biochemical, biotinylated probe, 635/667 nm fluorescence (AID 1115).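 Note: probe is biotinylated aNog protein used at 0.15 µg/mL for 1 h at 4 C; z-score combines 667 nm fluorescence of each spot with its signal to noise.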 The note with it: higher = more signal.
In assay [9] the target is Torsin-1A-interacting protein 1 (Homo sapiens) (UniProt Q5JTV8). Kind of assay: LAP1 binders from COS7 cell lysate, primary screen, small-molecule microarray, 635/667 nm fluorescence (AID 1116). The note with it: COS7-hLAP1 lysate binding, 635 nm fluorescence, higher = more signal.
Torsin-1A-interacting protein 1 (Homo sapiens), sequence (Q5JTV8 whole entry, looked up): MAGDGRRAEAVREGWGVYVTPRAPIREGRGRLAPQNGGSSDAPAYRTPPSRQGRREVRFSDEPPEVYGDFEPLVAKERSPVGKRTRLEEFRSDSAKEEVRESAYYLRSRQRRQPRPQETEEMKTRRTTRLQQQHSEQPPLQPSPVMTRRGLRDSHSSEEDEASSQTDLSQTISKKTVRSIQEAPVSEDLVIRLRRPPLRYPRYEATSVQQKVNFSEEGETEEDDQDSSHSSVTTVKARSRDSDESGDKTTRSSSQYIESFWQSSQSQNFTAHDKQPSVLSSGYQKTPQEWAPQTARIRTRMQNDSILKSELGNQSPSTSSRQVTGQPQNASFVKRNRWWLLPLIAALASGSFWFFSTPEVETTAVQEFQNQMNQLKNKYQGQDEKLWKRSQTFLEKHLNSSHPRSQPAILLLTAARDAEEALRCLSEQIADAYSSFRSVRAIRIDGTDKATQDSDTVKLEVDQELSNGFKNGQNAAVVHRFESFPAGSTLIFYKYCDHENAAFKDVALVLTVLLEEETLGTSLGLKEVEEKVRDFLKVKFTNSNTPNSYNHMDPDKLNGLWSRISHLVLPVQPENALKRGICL
For assay [10], the target named is Alpha-bungarotoxin (Bungarus multicinctus) (UniProt P60615). Kind of assay: alpha-bungarotoxin binders on microarray, profiling panel, artefact control for SMM control protein annotation, biochemical, small-molecule microarray, Alexa647 label, 635/667 nm fluorescence (AID 1117). The note with it: alpha-BTX-A647 binding fluorescence, higher = more signal.
Alpha-bungarotoxin (Bungarus multicinctus), sequence (P60615 whole entry, looked up): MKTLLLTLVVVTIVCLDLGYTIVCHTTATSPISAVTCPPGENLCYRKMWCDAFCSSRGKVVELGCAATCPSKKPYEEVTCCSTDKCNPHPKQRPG
The target in the next assay is Albumin (Bos taurus) (UniProt P02769). Kind of assay: bovine serum albumin binders on microarray, profiling panel, artefact control for SMM control protein annotation, biochemical, small-molecule microarray, Alexa647 label, 635/667 nm fluorescence (AID 1118).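 Note: score merges 667 nm emission intensity and signal-to-noise per printed compound spot.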 The note with it: BSA-A647 binding, fluorescence 635 nm, higher = more signal.
Albumin (Bos taurus), sequence (P02769 whole entry, looked up): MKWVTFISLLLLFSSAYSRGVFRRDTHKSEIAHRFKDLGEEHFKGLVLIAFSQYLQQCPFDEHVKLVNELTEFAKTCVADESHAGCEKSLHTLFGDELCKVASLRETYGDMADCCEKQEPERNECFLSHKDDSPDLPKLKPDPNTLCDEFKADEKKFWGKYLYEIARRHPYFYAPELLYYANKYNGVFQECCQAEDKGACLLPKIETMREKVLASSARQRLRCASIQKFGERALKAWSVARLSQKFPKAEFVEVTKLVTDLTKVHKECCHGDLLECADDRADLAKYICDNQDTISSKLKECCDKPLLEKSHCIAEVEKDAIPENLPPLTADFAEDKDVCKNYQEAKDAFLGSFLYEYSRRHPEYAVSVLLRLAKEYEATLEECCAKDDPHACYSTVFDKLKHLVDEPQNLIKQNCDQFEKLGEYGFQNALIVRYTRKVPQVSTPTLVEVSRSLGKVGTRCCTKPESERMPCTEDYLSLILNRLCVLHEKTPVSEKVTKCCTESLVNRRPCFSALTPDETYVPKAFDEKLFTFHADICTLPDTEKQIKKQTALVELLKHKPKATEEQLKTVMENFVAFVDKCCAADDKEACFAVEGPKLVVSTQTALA
Assay [11] is described as follows: small-molecule microarray binders of probe aXIP, primary screen, biochemical, NeuroSMM set, 635/667 nm fluorescence (AID 1119).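 Note: probe is the protein aXip251-270 applied at 1 µg/mL to compound-printed slides; binding of probe to printed compounds measured as 667 nm fluorescence plus signal to noise.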 The note with it: higher = more signal, called active from +8 up or from −8 down.
A short description of assay [12]: small-molecule binders of probe aNOTCH3, primary screen, biochemical, small-molecule microarray, 635/667 nm fluorescence (AID 1120).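 Note: probe is a biotin-tagged antibody raised against NOTCH3 rather than NOTCH3 protein; score merges spot fluorescence near 667 nm with spot signal to noise.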 The note with it: higher = more signal.
Assay [13] can be described thus: small-molecule binders of probe aNOTCH2, primary screen, biochemical, small-molecule microarray, 635/667 nm fluorescence (AID 1121).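 Note: score merges feature fluorescence read at 667 nm with its signal to noise.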 The note with it: higher = more signal.
Assay [14] has as its target Carbonic anhydrase 2 (Homo sapiens) (UniProt P00918). Kind of assay: CAII small-molecule binders, profiling panel, biochemical, small-molecule microarray, Alexa647-labelled CAII (AID 1122). The note with it: CAII-A647 binding fluorescence, higher = more signal.
Assay [15] can be described thus: COS7 lysate on small-molecule microarray, probe aHis, 635 nm (AID 1123).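 Note: z-score combines 667nm fluorescence intensity with signal-to-noise per printed compound spot.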 Particulars: COS7 cell lysate, fluorescence, higher = more signal.
Assay [16] in a line: compound binding in COS7 lysate, probe aLAP1, primary screen, cell lysate, small-molecule microarray (AID 1124).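 Note: lysate comes from COS7 cells expressing LAP1 and is applied at 0.3 µg/mL; score merges spot fluorescence near 667 nm with signal-to-noise over triplicate slides.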 Particulars: probe aLAP1, fluorescence, higher = more signal.
For the next assay, the system named is Sam68 (KHDRBS1). Kind of assay: Sam68 small-molecule binders, primary screen, biochemical, small-molecule microarray, 635 nm fluorescence (AID 1125).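 Note: score merges 667 nm channel intensity with signal to noise over triplicate slides.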 The note with it: small-molecule microarray binding, higher = more signal.
Assay [17] has as its system Chordin-like protein 2 (CHRDL2). Kind of assay: CHRDL2 small-molecule binders, primary screen, biochemical, small-molecule microarray, 635 nm fluorescence (AID 1126).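 Note: printed compound slides probed with Chrdl2 protein at 4 µg/mL for 1 h at 4 C; score merges 667 nm emission intensity with signal to noise over three replicate slides.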 Particulars: small-molecule microarray binding, fluorescence 635 nm; higher = more signal.
Assay [18] addresses Concanavalin-A (Canavalia ensiformis) (UniProt P02866). Kind of assay: ConA small-molecule binders, primary screen, artefact control for SMM control protein annotation, biochemical, small-molecule microarray, Alexa647 label, 635 nm (AID 1127).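 Note: z combines 667 nm emission intensity with signal-to-noise across three replicate slides.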 The note with it: ConA-A647 binding fluorescence, higher = more signal.

Calls of active or inactive are those of the source.

Concanavalin-A (Canavalia ensiformis), sequence (P02866 whole entry, looked up): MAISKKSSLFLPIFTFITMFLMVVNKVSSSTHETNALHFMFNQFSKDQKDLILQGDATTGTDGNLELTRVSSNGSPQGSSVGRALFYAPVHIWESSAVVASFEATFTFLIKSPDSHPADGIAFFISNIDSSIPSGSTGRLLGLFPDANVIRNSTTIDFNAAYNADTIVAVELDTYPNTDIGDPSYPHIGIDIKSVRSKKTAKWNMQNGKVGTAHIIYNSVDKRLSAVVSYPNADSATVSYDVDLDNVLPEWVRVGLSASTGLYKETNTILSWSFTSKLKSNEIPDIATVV

In the case of `[N-]=[N+]=NCc1ccccc1C[C@]1(C(=O)N2CCOCC2)COC(c2ccc(OCCCO)cc2)=N1`, the composite z-score in assay [1] was 1.01; in [3] it was -0.305; in [4] it was 2.35; in assay [5] it was 0.822; in assay [6], 0.168; in assay [7], 0.0326. For the same compound, the composite z-score in assay [8] was found to be 1.87; in assay [9], 2.22; in [10] it was 0.326; with Albumin (Bos taurus) it was 0.754; in [12], 0.139; in assay [13], 0.126. Further, the composite z-score in [14] was 0.71; in assay [15], 0.969; in [16] it was 0.262; in the assay with Sam68 (KHDRBS1) it was 1.22; in assay [17], -0.202; in assay [18], 0.468. Moreover, in assay [2], the z-score was -1.54. In addition, in [11], the composite Z-score is -0.592 (inactive).
As for `CCOC(=O)C[C@H]1[C@H](OC(=O)c2ccc(C(=O)c3ccccc3)cc2)[C@@H](NC(=O)CC(C)C)c2cc(OCCCO)ccc2N1C(=O)Cc1ccc(OC)cc1`, the composite z-score was 1.1 in assay [1]; 0.142 in assay [3]; 1.19 in [4]; 0.263 in [5]; -0.0852 in [6]; -0.238 in assay [7]. The composite z-score is 0.0437 in assay [8]; 0.812 in assay [9]; 0.118 in [10]; 0.793 with Albumin (Bos taurus); -0.0377 in [12]; 0.075 in assay [13]. Further, the composite z-score in [14] was 0.139; in [15], 1.26; in [16], 0.563; in the assay with Sam68 (KHDRBS1), 0.698; in assay [17], -0.612; in assay [18] it was 0.142. The z-score in assay [2] is -2.05. Besides, the composite Z-score in [11] was -0.0147 (inactive).
In the case of `CC(C)CNC(=O)[C@@H]1c2ccccc2C(=O)N(C2CCCCC2)[C@H]1c1ccc(CO)cc1`, the composite z-score in [1] is 0.0857; in assay [3] it was -0.276; in assay [4], 0.54; in assay [5], 1.09; in [6], -0.124; in assay [7] it was -0.153. Besides, the composite z-score in [8] was 0.313; in assay [9], 0.875; in [10], -0.624; with Albumin (Bos taurus), -0.183; in assay [12] it was -0.159; in assay [13], -0.118. Also, the composite z-score in [14] was 0.694; in assay [15] it was 2.44; in assay [16] it was -0.264; with Sam68 (KHDRBS1), 0.369; in assay [17] it was -0.718; in assay [18], -0.0374. In assay [2], the z-score was -0.48. Moreover, the composite Z-score in assay [11] was 1.32 (inactive).
As to `COC(=O)[C@@]1(Cc2ccc(OC)cc2)[C@H]2c3cc(C(=O)N4CCCC4)n(Cc4ccc(S(C)(=O)=O)cc4)c3C[C@H]2CN1C(=O)c1ccccc1`, the composite z-score in assay [1] is 0.918; in assay [3], -0.0914; in [4] it was 2.06; in assay [5], 0.955; in assay [6], 0.108; in assay [7], 0.883. The composite z-score in [8] is -0.121; in assay [9] it was 1.05; in [10], 0.448; with Albumin (Bos taurus), 1.03; in assay [12], 0.264; in [13], 0.36. Besides, the composite z-score was 0.583 in assay [14]; 2.22 in assay [15]; -0.272 in assay [16]; 0.838 in the assay with Sam68 (KHDRBS1); -0.737 in [17]; 0.417 in [18]. In addition, in assay [2], the z-score was -0.887. Also, the composite Z-score in assay [11] is 0.602 (inactive).
On to `COc1ccc(C(O)C2C=CC3C(=O)N(c4ccccc4)C(=O)C3N2Nc2ccc(C(C)C)cc2)c2ccccc12` (stereo not given), for which the composite z-score is 1.39 in [1]; -0.146 in assay [3]; 1.17 in [4]; 0.922 in [5]; 0.0068 in assay [6]; 0.232 in assay [7]. The composite z-score was -0.229 in assay [8]; 0.865 in assay [9]; 2.55 in assay [10]; 0.916 in the assay with Albumin (Bos taurus); 0.378 in assay [12]; 0.186 in assay [13]. Moreover, the composite z-score in assay [14] is 0.725; in assay [15], 2.84; in [16], 0.284; in the assay on Sam68 (KHDRBS1) it was 1.31; in [17] it was -0.118; in [18] it was 1.12. Also, the z-score in [2] is -0.716. Besides, the composite Z-score in assay [11] was 0.0396 (inactive).

For the origin of these results see PubChem BioAssay.
